# This is a sample that favours compounds with a hit; in the whole collection about 21% have one here.
# Pf growth 96h: P. falciparum growth inhibition at 96 hour, primary screen for plastid delayed-death inhibitors; P. falciparum luciferase reporter growth, 96 h; Potency, µM (titrated, usually from 28.7 µM), for inactives: at the top dose activity change, negative = inhibition, usual class: inhibitors; 6.9% of 320,000 active; AID 504834; further: potency means the concentration at half of the fitted maximal effect; on the % scale 0 is the no-effect control and ±100 the full control effect
#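 P. falciparum expressing integrated firefly luciferase grown in erythrocytes (2% hematocrit, 0.05% parasitemia final) with compounds for 96 hours at 37 C, 5% CO2. Growth inhibition read as loss of luminescence after adding luciferase detection reagent.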
# Shiga inhibitor: Shiga toxin inhibition. inhibition, % at 38.7 µM. Vero cells, Shiga toxin protein synthesis inhibition reporter. 9.2% of 290,000 active; in the data active means inhibition mostly above about 28%, no sharp cut-off; inactive means mostly below about 43%; further: 0% is about no effect
# Pf growth 48h: P. falciparum growth inhibition at 48 hours (one generation); Potency, µM (highest dose often 28.7 µM), inactives show at the highest dose activity change, negative = inhibition, most hits filed as inhibitors; P. falciparum luciferase growth in erythrocytes, 48 h; AID 504832; 5.9% of 310,000 active; further: potency means the concentration at half of the fitted maximal effect; on the % scale 0 is the no-effect control and ±100 the full control effect
#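 Luminescence readout; reporter = integrated firefly luciferase in P. falciparum. RBC culture at 2% hematocrit, 0.1% parasitemia final, 37 C/5% CO2; decreased signal taken as growth inhibition.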
# Cycloheximide cs: affects cycloheximide protein synthesis inhibition readout, counter-screen. cell reporter, cycloheximide protein synthesis inhibition counterscreen. max response, %. 12% of 300,000 active. AID 2314; in the data active means max response mostly above about 13%, no sharp cut-off; inactive means mostly below about 14%; further: read at 38.3 µM for the half of the compounds with a filed dose; 0% is about no effect
# An asterisk follows results filed as active; i = inactive; ? = inconclusive; . = no result shown; + = active, no number; [ ] = dose if it differs, or a comment. Unless noted, the call rests on the fitted dose curve; in most records, active means well fitted inhibition curve with a large enough effect; inconclusive means small, poorly fitted or top-dose-only effect, or another doubt; inactive means no such curve, though single readings can be large or run the other way.
SMILES,Pf growth 96h,Shiga inhibitor,Pf growth 48h,Cycloheximide cs
C[C@@H]1[C@H](O)[C@@H](C)/C=C/C=C/C=C/C=C/C=C/C=C/C=C/[C@H](O[C@@H]2O[C@H](C)[C@@H](O)[C@H](N)[C@@H]2O)C[C@@H]2O[C@](O)(C[C@@H](O)C[C@@H](O)[C@H](O)CC[C@@H](O)C[C@@H](O)CC(=O)O[C@H]1C)C[C@H](O)[C@H]2C(=O)O,-13.4%,.,-16.1%,.
O=C(Nc1ccc(-c2nnco2)cc1)c1ccccc1,17.5%,68.5*,41.6%,13.5*
CC[n+]1c(C)sc2sc3ccccc3c21,?,10.6,1.85µM*,0.5
CCc1ccc(/C=C2\SC(=S)N(CCC(=O)NCCCN3CCOCC3)C2=O)cc1,?,46.4*,5.1%,44.9*
O=C(N/N=C\c1cc([N+](=O)[O-])ccc1N1CCOCC1)c1ccccn1,?,-8.5,21.4%,3.1
CCOc1ccc(N(CC(=O)NCCc2ccccc2)C(=O)CCC(=O)Nc2cc(C)ccn2)cc1,13.6%,-9.1,4.65µM*,-3.2
Cc1ccc(CN(C)C(=O)COC(=O)CSc2cc(C)c3ccccc3n2)cc1,2.7%,.,-9.3%,.
CCOc1ccc(-c2nc(C#N)c(NCc3ccc4c(c3)OCO4)o2)cc1,8.28µM*,2.2,21.9%,19.6
O=C1CC(N2CCN(c3ccccn3)CC2)C(=O)N1CC(c1ccccc1)c1ccccc1 (stereo not drawn),?,9.4,?,-0.5
COc1cc(/C=N/n2cnn(Cc3ccccc3Cl)c2=S)cc(OC)c1OC,-7.8%,-4.1,?,5.3
COc1ccc(NC(C)c2ccccc2)cc1 (stereo not drawn),?,84.1*,74.3%,35.3*
O=c1c2ccccc2c(C=Nc2ccccc2O)c(O)n1-c1nccs1,?,16.1,13.1µM*,0.4
C[n+]1cc[nH]c1SCC(=O)c1ccccc1,8.7%,57.6,.,37.2*
COCCn1c(=S)[nH]c2ccc(N(C)C)cc2c1=O,?,13.2,5.9%,8.3
CCOC(=O)Nc1ccc2nc(Sc3ccc(Cl)cc3)sc2c1,14.7µM*,2.9,9.28µM*,14.6
COc1ccc2c(CC#N)c[nH]c2c1,.,-21.1,-11.8%,3.9
CCC(=O)N1CCc2cc(S(=O)(=O)CCC(=O)N3CCN(c4ccc(F)cc4)CC3)ccc21,1.04µM*,13.2,-19.4%,-4.8
COc1ccc(-c2ocnc2C(=O)N2CCN(C(c3ccccc3)c3ccccc3)CC2)cc1,-2.6%,8.3,8.28µM*,-2.7
COc1ccccc1N1CCN(C(=O)C(=O)c2cn(CC(=O)N3CCCCCC3)c3ccccc23)CC1,7.38µM*,-13.6,9.28µM*,0.3
CC(=O)OCCC(NS(=O)(=O)OCC(Cl)(Cl)Cl)c1ccccc1 (stereo not drawn),86.6%,-4.7,47.5%,-1.2
COC(=O)c1sccc1NC(=O)c1cc(-c2cccc(C)c2)nc2ccccc12,-95.7%,-10.3,9.28µM*,6.9
Cc1cccc(N2CCN(c3ccc4cc(S(=O)(=O)N5CCCCC5)ccc4n3)CC2C)c1 (stereo not drawn),10.4µM*,-8.0,?,-5.5
Cc1ccc(Cn2c(=N)n(CC(=O)c3ccccc3)c3ccccc32)cc1,39.3%,11.4,?,-4.4
Cc1noc(C)c1CSCC(=O)N(CC(C)C)c1c(N)n(Cc2ccccc2)c(=O)[nH]c1=O,-33.4%,.,?,.
Cc1ccccc1C(=O)N(CC(=O)Nc1sc(C)c(C)c1C(N)=O)C1CCCC1,23.2%,-3.4,-18.1%,5.3
SMILES,Pf growth 96h,Shiga inhibitor,Pf growth 48h,Cycloheximide cs
COc1ccc(CCN(Cc2nc3ccccc3c(=O)[nH]2)C(=O)C2CC2)cc1,9.5%,20.4,?,-2.4
O=C(Nc1ccc(Br)cc1)N1CCCC(O)C1 (stereo not drawn),26.5%,69.7,127.6%,24.4*
CCOC(=O)C1CCN(C(=S)Nc2cccc(C)c2)CC1,27.2%,-8.4,-14.0%,8.0
Cc1ccc(F)cc1NC(=O)CSCc1nc2sc(C)c(C)c2c(=O)[nH]1,36.9%,.,4.4%,.
COc1ccc(C(=O)OCC(=O)N2CCCC2=O)c(OC)c1,40.5%,75.1*,30.1%,32.7*
CCCC1CCC(c2nc(-c3cccnc3)no2)CC1 (stereo not drawn),-8.6%,45.1,26.3%,61.8*
CC(=O)Nc1ccccc1/C=C/c1ccc2c(C)cc(C)c(O)c2n1,?,-4.2,-1.1%,-2.3
Cc1noc(/C=C/c2cccs2)c1S(=O)(=O)N1CCC(C(=O)NCCCN2CCCC(C)C2)CC1 (stereo not drawn),-25.2%,0.4,?,-1.3
CCOc1ccc(N=C2NC(=O)S/C2=C\c2ccc(OC)cc2)cc1,-7.4%,-16.2,.,-1.6
O=C(Cn1cnc2ccccc21)Nc1cc(C(F)(F)F)ccc1N1CCOCC1,4.15µM*,-6.1,4.65µM*,-2.2
Cn1c(=O)c(-c2ccccc2N)nc2ccccc21,-25.9%,36.6*,30.5%,13.6
O=C(O/N=C/c1ccc2c(c1)OCO2)c1ccccc1Cl,0.5%,131.9*,-6.6%,54.8*
NNC(=O)CNC(=O)c1ccccc1F,24.4%,-4.2,-12.0%,14.2
Cc1ccc(O)c(CNc2cccc(C)n2)c1,26.6%,24.1,?,11.5
COc1ccc(C(C(=O)NC2CCCC2)N(C(=O)CNC(=O)c2ccco2)c2cccnc2)cc1 (stereo not drawn),-6.2%,-9.5,-1.6%,-3.0
O=C(COC(=O)c1ccccc1)c1ccc(Br)cc1,87.7%,115.2*,341.6%,47.3*
Cc1ccc(-n2nc3c(c2NC(=O)c2ccc4c(c2)OCO4)CS(=O)(=O)C3)c(C)c1,11.7µM*,-9.0,-2.4%,-4.2
CCCCn1c(NC(=O)C2CCCCC2)nc2ccccc21,.,17.7,?,15.5
FC(F)(F)c1ccc(Cl)c(NC(=S)NC2CC2)c1,-0.7%,-10.9,6.0%,-2.3
Cc1ccccc1N(CC(=O)Nc1ccc(F)cc1)S(C)(=O)=O,.,-4.7,9.3%,-0.8
O=C(Nc1ccc2nc3ccccc3nc2c1)c1ccccc1,-1.9%,24.6*,107.4%,40.0*
CCC1(c2ccc(OC)cc2)NC(=O)N(CC(=O)NC2CCCCC2C)C1=O (stereo not drawn),?,.,-26.1%,.
Oc1ccc(F)cc1-c1cc(-c2ccc3c(c2)OCCO3)n[nH]1,.,90.2*,16.5%,42.2*
O=C(c1ccccc1)N1CCN(c2ccc([N+](=O)[O-])c(NCC3CCCO3)c2)CC1 (stereo not drawn),5.7%,-18.1,?,-2.4
CN1CCN(Cc2nc(N)nc(Nc3ccc4c(c3)OCCO4)n2)CC1,15.3%,60.2*,50.6%,30.3*
SMILES,Pf growth 96h,Shiga inhibitor,Pf growth 48h,Cycloheximide cs
CCC(=O)Oc1ccc(C2NC(=O)c3ccccc3O2)cc1OC (stereo not drawn),?,16.3,-0.7%,-4.8
CC1CC(OC(=O)C2CCN(S(=O)(=O)c3ccc(F)cc3)CC2)C(=O)O1 (stereo not drawn),13.3%,.,?,.
CC1CC(C)CN(C(=O)CSC2=Nc3ccccc3C3=NC(Cc4c[nH]c5ccccc45)C(=O)N23)C1 (stereo not drawn),5.22µM*,-8.1,.,-2.4
C/C(=N\NC(=S)NCc1ccccc1)c1ccco1,?,37.3*,6.6%,18.7*
CCOc1ccc(NC(=O)CSc2nnc(-c3cc(C)[nH]n3)n2N)cc1,?,-3.6,?,-2.8
CCOc1ccccc1NC(=O)c1ccc2c(c1)C(=O)N(CC)C2=O,-29.3%,-4.0,6.7%,2.9
Cc1ccc(C(=O)NCCC(=O)N2CCC3(CC2)NCCc2[nH]cnc23)cc1C,4.3%,-2.1,-2.6%,11.4*
COc1ccc(C(=O)O/N=C(\N)c2ccc(Br)cc2)cc1,-19.2%,82.5*,?,61.6*

# Bioassay records (PubChem)
